This is a sample that favours compounds with a hit; in the whole collection about 3.2% have one here.
INS-1E GSIS act: GLuc luminescence reporter in INS-1E cells, primary screen for activators of glucose-dependent secretion of insulin; INS-1E GLuc reporter insulin secretion, 2-3 h; activation, % at 16.6 µM; AID 743287, 2014; 370,000 tested, 0.61% active;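 active = lowest replicate activation of at least 40%, so every replicate reaches that level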;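 note: 0% = median of neutral control wells and 100% = median of IBMX positive control wells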
ERAP1 inh: human ERAP1 aminopeptidase inhibitors, primary screen, biochemical, single point, plate reader; 340,000 tested, 0.15% active; inhibition, % at 10.7 µM; Endoplasmic reticulum aminopeptidase 1 (Homo sapiens), Q9NZ08; recombinant ERAP1, Leu-AMC fluorescence, 60 min;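 active = mean replicate inhibition of at least 30%, or all replicates individually reaching that 30% level; inactive = mean below 30% and not every replicate reaching it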;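 note: 0% = neutral control wells and 100% = L-leucinethiol positive control wells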
CaV13 FRET inh: Disruptors of the CACNA1D IQ motif to Ca2+-dependent inactivation inhibitor domain association, primary screening, Förster resonance energy transfer in intact living …. HEK cells, CFP/YFP FRET ICDI-IQ, plate reader, 10 min; percent FRET-ratio fall versus neutral wells. inhibition, % at 12.3 µM. 340,000 tested, 0.098% active. AID 743397;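 active = mean replicate inhibition of at least 30% and at least 1% of replicates passing that level; inconclusive = only one of the two criteria is met; inactive = neither criterion is met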;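 note: 0% = median of the neutral control wells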
PGC1a acetyl inh: inhibitors of PGC1a acetylation signal, primary screen, cell-based, U2OS, AlphaScreen, inhibitor mode | AlphaScreen anti-acetyl-lysine; with virally co-expressed GCN5 acetyltransferase | inhibition, % at 15.6 µM | 350,000 tested, 0.17% active;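 active = every replicate shows inhibition of at least 40%; inconclusive = mean inhibition at least 40% but some replicate below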;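 note: 0% = neutral control wells and 100% = positive control wells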
DENV2 CPE rescue: inhibitors of DENV2 cytopathic effect, primary screen, cell-based, plate reader, single concentration; CPE inhibition, % at 9.99 µM; DENV2-infected cells, cytopathic effect rescue; AID 651640, 2012; 350,000 tested, 1.7% active; in the data active = CPE inhibition above about 20%, passing the limit was not always enough; inconclusive = no clear call, values can overlap the other calls; tested in BHK-21 cells;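 note: 0% = median of neutral control wells and 100% = median of positive control wells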
Ecoli rRNA inh: reduced GFP signal of wild-type E. coli, primary screen, bacterial rRNA inhibitor project, GFP/RFP fluorescence, OD600, single point | E. coli WT GFP vs humanized-ribosome RFP mutants, 24 h; stronger effect = lower value; DMSO median 0, no signal -100 | GFP signal change (wild-type ribosome), % (concentration not given with the values) | 350,000 tested, 1.6% active;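 active = significant combined selectivity score with lowered wild-type GFP, culture density cut under 30%, mutant RFP and density less affected; inactive = any of these conditions unmet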
* = called active by the depositor; ! = a repeat was not active.

What do the screens show for `O=C1CNC[C@H]2[C@H](c3ccc(C#CC4CCCC4)cc3)[C@@H](CO)N12`?
INS-1E GSIS act: 4.7; ERAP1 inh: 0.5; PGC1a acetyl inh: -2.4; DENV2 CPE rescue: 12.1; Ecoli rRNA inh: -2.5

How did Cc1nc(C)c(CC(=O)N/N=C/c2ccc(O)cc2)c(=O)[nH]1 do in these assays?
INS-1E GSIS act: 9.0; ERAP1 inh: 1.4; CaV13 FRET inh: -4.9; DENV2 CPE rescue: 31.3*; Ecoli rRNA inh: 9.9

What do the screens show for `COc1ccc(-n2c(=O)c3c4c(sc3n3c(=S)[nH]nc23)CCC4)cc1`?
INS-1E GSIS act: -18.8; ERAP1 inh: -0.6; CaV13 FRET inh: -0.4; PGC1a acetyl inh: -234.3; DENV2 CPE rescue: 3.3; Ecoli rRNA inh: -24.8*

What do the screens show for `Cc1noc(C)c1S(=O)(=O)Nc1ccc2c(c1)C(=O)N([C@@H](C)CO)C[C@@H](C)[C@H](CN(C)C(=O)Nc1ccccc1)OCCCC[C@@H](C)O2`?
INS-1E GSIS act: -18.7; ERAP1 inh: -0.1; PGC1a acetyl inh: -1.1; DENV2 CPE rescue: 97.5*; Ecoli rRNA inh: -3.3

What do the screens show for `CCOc1ccc(CCNC(=O)Cn2ccc3ccccc3c2=O)cc1OCC`?
INS-1E GSIS act: 50.3*; ERAP1 inh: 1.3; CaV13 FRET inh: -6.3; PGC1a acetyl inh: 5.4; DENV2 CPE rescue: 6.9; Ecoli rRNA inh: 9.2

How did C[C@@H]1CN([C@H](C)CO)C(=O)Cc2cc(NS(=O)(=O)c3ccccc3)ccc2O[C@H]1CN(C)C(=O)Nc1ccccc1 do in these assays?
INS-1E GSIS act: -0.7; ERAP1 inh: 1.5; PGC1a acetyl inh: 11.1; DENV2 CPE rescue: -1.0; Ecoli rRNA inh: 2.6

Results for CCCCCCCCN1C(=O)[C@H](CC(=O)NCc2ccccc2)C[C@@]2(C(=O)OC)CC(C)(C)CC=C12 ?
INS-1E GSIS act: -14.0; ERAP1 inh: -3.6; CaV13 FRET inh: -16.2; DENV2 CPE rescue: -2.6

How did CCC(=O)Nc1ccc2c(c1)OC[C@H](C)N(CCC(F)(F)F)C[C@@H](C)[C@H](OC)CN(C)C2=O do in these assays?
INS-1E GSIS act: -5.1; ERAP1 inh: -0.1; DENV2 CPE rescue: 24.1*; Ecoli rRNA inh: -3.5

How did Cc1csc(-c2nc3ccccc3n2C(C)c2nc3ccccc3[nH]2)c1 (stereo not drawn) do in these assays?
INS-1E GSIS act: -2.3; DENV2 CPE rescue: 0.6; Ecoli rRNA inh: -30.4*

How did O=C(OC(C(=O)NCc1ccccc1)c1cccs1)c1ccccc1 (stereo not drawn) do in these assays?
ERAP1 inh: 0.7; PGC1a acetyl inh: 12.7; DENV2 CPE rescue: 3.3

What do the screens show for `COCC(=O)Nc1ccc2c(c1)C(=O)N(C)C[C@H](OC)[C@@H](C)CN[C@@H](C)CO2`?
INS-1E GSIS act: -2.3; PGC1a acetyl inh: 7.6; Ecoli rRNA inh: 4.2

What do the screens show for `C[C@@H]1CN([C@@H](C)CO)S(=O)(=O)c2ccc(C#CC3CCCC3)cc2O[C@@H]1CN(C)C(=O)c1cccc(F)c1`?
INS-1E GSIS act: -10.7; PGC1a acetyl inh: -4.0; Ecoli rRNA inh: 1.1

How did O=C(NCCN1CCOCC1)C(=O)NCC1OCCN1S(=O)(=O)c1ccc(Cl)cc1 (stereo not drawn) do in these assays?
ERAP1 inh: -2.1; CaV13 FRET inh: -13.1; DENV2 CPE rescue: 79.2*; Ecoli rRNA inh: 5.2

What do the screens show for `CCCCCc1c(-c2ccccc2OC)ncn1CCc1ccccc1OC`?
INS-1E GSIS act: 9.5; ERAP1 inh: 16.6; CaV13 FRET inh: -9.8; DENV2 CPE rescue: 26.3*; Ecoli rRNA inh: -30.2

What do the screens show for `CCCC#Cc1cnc2c(c1)C(=O)N([C@@H](C)CO)C[C@H](C)[C@H](CN(C)C(=O)Nc1ccccc1F)O2`?
INS-1E GSIS act: 5.2; ERAP1 inh: 4.3; PGC1a acetyl inh: 0.8; DENV2 CPE rescue: 0.6; Ecoli rRNA inh: 0.1

What do the screens show for `Cc1onc(-c2ccccc2Cl)c1C(=O)Nc1nn[nH]n1`?
INS-1E GSIS act: 8.7; ERAP1 inh: -2.1; CaV13 FRET inh: -7.1; PGC1a acetyl inh: -10.7; DENV2 CPE rescue: 2.9; Ecoli rRNA inh: -30.9*

What do the screens show for `CC(C)NC(=O)N[C@@H]1CC[C@@H](CCNC(=O)C2CCOCC2)O[C@H]1CO`?
INS-1E GSIS act: 7.1; ERAP1 inh: 1.6; PGC1a acetyl inh: 5.2; DENV2 CPE rescue: -1.4; Ecoli rRNA inh: 4.5

Results for COCC(=O)N1CC2(C1)[C@@H](c1ccccc1)[C@H](CO)N2C(=O)c1ccncc1 ?
INS-1E GSIS act: 9.0; Ecoli rRNA inh: 1.7

How did Cc1ccc(S(=O)(=O)Nc2ccc3c(c2)C(=O)N([C@@H](C)CO)C[C@H](C)[C@@H](CN(C)C(=O)Nc2c(C)noc2C)OCCCC[C@@H](C)O3)cc1 do in these assays?
INS-1E GSIS act: -6.1; ERAP1 inh: 2.4; PGC1a acetyl inh: -12.5; DENV2 CPE rescue: -10.8; Ecoli rRNA inh: 5.0

Results for CCOC(=O)c1nc(N)c(C(=O)OCC)[nH]1 ?
INS-1E GSIS act: 19.5; PGC1a acetyl inh: 0.6

How did COc1ccc(CN(C)C(=O)COc2cccc(-n3cnnn3)c2)cc1OC do in these assays?
INS-1E GSIS act: 41.5*; ERAP1 inh: 2.5; CaV13 FRET inh: -5.3; PGC1a acetyl inh: 3.3; DENV2 CPE rescue: -4.0; Ecoli rRNA inh: -3.3

Results for Cc1cccc(-c2ccc3[nH]c4c(c3c2)CCN2C[C@@H]([C@H](C)O)[C@@H](N(C)C(=O)Nc3ccc(F)cc3)C[C@@H]42)c1 ?
INS-1E GSIS act: -4.4; ERAP1 inh: 7.4; CaV13 FRET inh: -7.1; PGC1a acetyl inh: -3.3; DENV2 CPE rescue: -12.1; Ecoli rRNA inh: -21.8*

What do the screens show for `COc1ccc(C2C(C(C)=O)=C(O)C(=O)N2c2ccc(C)cc2)cc1` (stereo not drawn)?
ERAP1 inh: 0.5; CaV13 FRET inh: -2.4; DENV2 CPE rescue: 0.8; Ecoli rRNA inh: -24.0*
